Shown are actives, neighbours in structure and some others; about 4.3% of the full set was active somewhere.
NadD block – inhibitors of S. aureus NadD, primary screen, biochemical, colorimetric, uHTS | inhibition, % at 20 µM | purified NadD enzyme, colorimetric absorbance read-out | 360,000 tested, 0.78% active | Nicotinate-nucleotide adenylyltransferase NadD (Staphylococcus aureus N315); in the data active means inhibition above about 26%
FAS TE block – FAS thioesterase domain inhibitors, primary screen, biochemical, fluorescence intensity, uHTS; 360,000 tested, 0.67% active; Fatty acid synthase (Homo sapiens), P49327; AID 602261, 2012; inhibition, % at 15 µM; recombinant FAS-TE, OMFH fluorogenic substrate, fluorescence endpoint;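 active means compounds whose normalised, plate-corrected inhibition of enzyme fluorescence in the single-dose primary screen is 50% or more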
Target sequence (P49327 whole entry, looked up, the tested form may be a part): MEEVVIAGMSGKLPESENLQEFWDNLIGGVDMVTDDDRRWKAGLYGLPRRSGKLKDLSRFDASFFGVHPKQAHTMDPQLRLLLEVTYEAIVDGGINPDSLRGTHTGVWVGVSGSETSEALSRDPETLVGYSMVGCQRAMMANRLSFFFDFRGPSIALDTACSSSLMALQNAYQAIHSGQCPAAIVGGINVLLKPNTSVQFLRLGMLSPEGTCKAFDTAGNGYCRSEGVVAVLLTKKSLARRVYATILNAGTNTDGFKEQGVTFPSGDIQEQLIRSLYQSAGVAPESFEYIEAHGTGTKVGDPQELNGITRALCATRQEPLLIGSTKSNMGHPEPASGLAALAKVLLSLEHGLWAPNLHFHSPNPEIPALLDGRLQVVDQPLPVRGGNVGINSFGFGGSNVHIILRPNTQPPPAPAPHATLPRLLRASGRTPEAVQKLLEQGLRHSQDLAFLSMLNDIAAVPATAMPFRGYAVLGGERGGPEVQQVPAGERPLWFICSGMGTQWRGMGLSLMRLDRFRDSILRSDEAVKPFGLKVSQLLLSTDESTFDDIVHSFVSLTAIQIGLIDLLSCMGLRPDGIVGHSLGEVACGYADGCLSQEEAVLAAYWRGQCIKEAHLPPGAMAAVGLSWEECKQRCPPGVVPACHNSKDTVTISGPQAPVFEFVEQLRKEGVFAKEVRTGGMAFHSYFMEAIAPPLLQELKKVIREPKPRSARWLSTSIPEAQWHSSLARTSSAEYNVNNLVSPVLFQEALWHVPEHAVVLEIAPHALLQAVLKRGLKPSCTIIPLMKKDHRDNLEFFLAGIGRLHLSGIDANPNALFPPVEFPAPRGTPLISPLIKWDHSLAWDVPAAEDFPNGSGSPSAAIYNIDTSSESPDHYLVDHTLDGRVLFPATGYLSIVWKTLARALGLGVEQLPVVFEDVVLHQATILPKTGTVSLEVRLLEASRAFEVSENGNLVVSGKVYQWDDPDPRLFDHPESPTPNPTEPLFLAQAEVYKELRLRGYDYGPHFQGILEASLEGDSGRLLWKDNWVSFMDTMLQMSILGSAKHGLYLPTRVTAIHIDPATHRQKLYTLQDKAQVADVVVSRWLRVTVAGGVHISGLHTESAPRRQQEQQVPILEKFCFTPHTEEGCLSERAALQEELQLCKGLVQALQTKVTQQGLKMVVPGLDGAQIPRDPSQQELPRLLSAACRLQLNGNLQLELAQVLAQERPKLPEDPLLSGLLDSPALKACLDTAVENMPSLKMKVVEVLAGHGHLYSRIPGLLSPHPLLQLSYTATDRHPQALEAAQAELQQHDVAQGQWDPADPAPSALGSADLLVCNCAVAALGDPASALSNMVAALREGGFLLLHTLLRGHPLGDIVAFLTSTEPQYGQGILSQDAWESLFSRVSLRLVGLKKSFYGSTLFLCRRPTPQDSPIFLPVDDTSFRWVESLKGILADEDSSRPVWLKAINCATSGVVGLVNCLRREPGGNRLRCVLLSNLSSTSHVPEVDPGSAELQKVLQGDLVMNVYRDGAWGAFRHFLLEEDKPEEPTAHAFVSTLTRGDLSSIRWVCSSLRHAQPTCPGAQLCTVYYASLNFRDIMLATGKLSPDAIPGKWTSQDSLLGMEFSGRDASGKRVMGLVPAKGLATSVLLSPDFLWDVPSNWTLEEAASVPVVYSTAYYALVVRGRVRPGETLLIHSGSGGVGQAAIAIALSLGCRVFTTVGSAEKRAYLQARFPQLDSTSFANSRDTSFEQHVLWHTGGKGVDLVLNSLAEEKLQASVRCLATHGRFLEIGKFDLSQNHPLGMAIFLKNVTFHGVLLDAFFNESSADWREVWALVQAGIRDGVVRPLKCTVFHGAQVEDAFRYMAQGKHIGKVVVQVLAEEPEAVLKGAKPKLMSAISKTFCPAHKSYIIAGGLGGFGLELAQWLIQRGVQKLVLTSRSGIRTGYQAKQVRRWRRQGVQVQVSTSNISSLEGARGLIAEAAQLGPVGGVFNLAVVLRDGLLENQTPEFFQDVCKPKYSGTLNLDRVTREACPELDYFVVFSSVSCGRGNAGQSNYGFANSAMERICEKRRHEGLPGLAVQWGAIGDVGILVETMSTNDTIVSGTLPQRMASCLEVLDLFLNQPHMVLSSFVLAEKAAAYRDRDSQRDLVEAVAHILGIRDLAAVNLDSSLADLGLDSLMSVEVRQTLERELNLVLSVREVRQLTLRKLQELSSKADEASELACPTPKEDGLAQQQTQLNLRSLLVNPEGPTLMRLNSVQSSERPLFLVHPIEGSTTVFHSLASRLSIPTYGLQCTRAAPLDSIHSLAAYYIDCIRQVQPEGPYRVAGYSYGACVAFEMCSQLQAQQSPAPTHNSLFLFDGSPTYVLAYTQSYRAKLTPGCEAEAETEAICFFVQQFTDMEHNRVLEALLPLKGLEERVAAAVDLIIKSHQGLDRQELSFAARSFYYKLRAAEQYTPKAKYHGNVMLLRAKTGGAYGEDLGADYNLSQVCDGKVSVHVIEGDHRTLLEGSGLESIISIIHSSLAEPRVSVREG
GRIN3A LBD mod – binders of NR3A ligand-binding domain, primary screen, biophysical, differential scanning fluorimetry, uHTS; NR3A LBD differential scanning fluorimetry, Tm shift; 0% = protein alone, 100% = glycine-bound protein; Tm shift relative to glycine control, % at 25 µM; 340,000 tested, 2.5% active; AID 1259313, 2017;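 active means melting temperature shift of at least 10% of the positive control shift, at one fixed dose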
rCAG binder-1 – binders of r(CAG) RNA repeats, primary screen, biochemical, fluorescence | r(CAG) RNA repeat, TO-PRO-1 dye displacement fluorescence | 370,000 tested, 1.3% active | inhibition, % at 3 µM;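 active means inhibition above the plate cutoff, the mean of all test compounds on that plate plus 3 SD, cut at about 35% in these data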;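 further: higher means more dye released from RNA so lower well fluorescence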
rCAG bind conf – small molecules binding CAG repeat RNA – biochemical, fluorescence, confirmation; shares compounds with rCAG binder-1; r(CAG) RNA repeat, TO-PRO-1 dye displacement fluorescence; inhibition, % at 3 µM; 4,300 tested, 70% active;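 active means inhibition above a per-plate cutoff, the mean inhibition of sample wells plus 3 SD, cut at about 35% in these data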;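 further: loss of TO-PRO-1 fluorescence as compound displaces dye from 1x1 AA loop RNA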
DNA CAG counter – displacement of TO-PRO-1 from CAG DNA duplex, counter-screen for rCAG RNA repeat binder project, biochemical, fluorescence, TO-PRO-1 dye, d(CAG) DNA oligo | d(CAG) DNA oligo TO-PRO-1 dye displacement | shares compounds with rCAG binder-1 | inhibition, % at 3 µM | 4,300 tested, 94% active;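 active means inhibition above its plate's cutoff, the mean test-well inhibition plus 3 SD, cut at about 4.8% in these data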;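 further: hits displace the dye from DNA and so lower well fluorescence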
DNA CAG DR – inhibitors of DNA CAG/GTC TO-PRO-1 complex, dose response, counter-screen for rCAG RNA repeat binder project, biochemical, fluorescence, TO-PRO-1 dye; shares compounds with rCAG binder-1; DNA CAG/GTC duplex TO-PRO-1 dye displacement fluorescence; IC50, µM; 250 tested, 20% active; in the data active means IC50 below about 10 µM
dCAG DNA bind – TO-PRO-1 dye complex inhibitors on d(CAG) DNA, dose response, counter-screen, biochemical, fluorescence, late stage; shares compounds with rCAG binder-1; d(CAG) DNA duplex TO-PRO-1 dye displacement; IC50, µM; 30 tested, 80% active; AID 720649, 2013
rCAG binder-2 – molecules binding r(CAG) RNA repeats, late stage dose response, late-stage follow-up, biochemical, fluorescence, dose response, powder samples; shares compounds with rCAG binder-1; r(CAG) RNA TO-PRO-1 dye displacement; IC50, µM; 30 tested, 100% active
Each line names hits and unclear results; the compound was inactive in the other large screens (follow-up assays come after a bar, where shown). Unless noted, how the calls were made is not given here.

C(=NN=C1c2ccccc2-c2ccccc21)c1c[nH]c2ccccc12	GRIN3A LBD mod 16.8, rCAG binder-1 35.4 | rCAG bind conf 38.8 | DNA CAG counter 19.6
COC(=O)Cn1c(=O)c(C(=O)CCl)c(N)n(Cc2ccccc2)c1=O	none
c1ccc(-c2csc3ncnc(N4CCN(Cc5ccc6c(c5)OCO6)CC4)c23)cc1	none
COc1ccc(-c2cc3ccc(OCc4nn[nH]n4)cc3oc2=O)cc1OC	rCAG binder-1 35.4 | rCAG bind conf inactive | DNA CAG counter 4.7
Cc1ccc(N2CN(S(=O)(=O)c3cccc([N+](=O)[O-])c3)c3nc4ccccc4nc32)cc1	none
Cc1nc(N2CCN(C)CC2)c2cc(-c3ccccc3)sc2n1	none
COc1cccc(NC(=O)Nc2nnc(CC(=O)Nc3ccccc3)s2)c1	GRIN3A LBD mod 23, rCAG binder-1 43 | rCAG bind conf inactive | DNA CAG counter 21
O=S(=O)(N=C(NS(=O)(=O)c1ccc(Cl)cc1)c1ccccc1)c1ccc(Cl)cc1	rCAG binder-1 55 | rCAG bind conf 50 | DNA CAG counter 13
CS(=O)(=O)c1ccc2c(c1)sc1nc(=O)c(/C=C3/C=CC(=O)C(O)=C3)c(N)n12	rCAG binder-1 39 | rCAG bind conf 48 | DNA CAG counter 18
O=C(NNC(=O)c1ccccc1O)c1ccc(Cl)c(S(=O)(=O)N2CCc3ccccc32)c1	rCAG binder-1 48 | rCAG bind conf 52 | DNA CAG counter 19
CCCCNC(=O)C[C@H]1C[C@@]2(C(=O)OC)C(=C[C@H](C3CCCC3)O[C@@H]2C)N(Cc2ccc(Cl)cc2Cl)C1=O	none (no result: NadD block, FAS TE block, GRIN3A LBD mod)
Cc1cc2c(cc1C)-c1c(ssc1=Nc1ccc(S(N)(=O)=O)cc1)C(C)(C)N2	none
COc1ccc(C2CC(c3ccccc3)=NN2c2ccccc2)c(C(=O)O)c1OC (configuration not stated)	rCAG binder-1 46 | rCAG bind conf 59 | DNA CAG counter 16
CC(C)CCN1C(=O)c2ccc(C(=O)Nc3ccc(Br)cc3C(=O)O)cc2C1=O	rCAG binder-1 63 | rCAG bind conf 79 | DNA CAG counter 73
O=C(CSc1nnc(-c2ccccc2)n1-c1ccccc1)Nc1ccccc1-c1ccccc1	none (no result: NadD block, FAS TE block, GRIN3A LBD mod)
CC(=O)NS(=O)(=O)c1ccc(NC(=O)c2ccc3c(c2)C(=O)N(CCC(C)C)C3=O)cc1	rCAG binder-1 58 | rCAG bind conf 59 | DNA CAG counter 19
CCCCOCCCNC(=O)C[C@H]1C[C@@]2(C(=O)OC)C(=C[C@H](C(C)C)O[C@@H]2C2CC2)N(CCC2=CCCCC2)C1=O	none (no result: NadD block, FAS TE block, GRIN3A LBD mod)
O=[N+]([O-])c1ccc(Cl)c(S(=O)(=O)Nc2cccc(-c3ccc(N4CCOCC4)nn3)c2)c1	rCAG binder-1 38 | rCAG bind conf inactive | DNA CAG counter 9.9
O=C(Cn1c(O)c(/C=C2\C=Nc3ccccc32)sc1=O)N1CCOCC1	none
Cc1ccc2oc3ccccc3c(=O)c2c1	none
COc1cccc(/C=C2\SC(=S)N(CCC(=O)NNC(=O)c3ccccc3OC)C2=O)c1	none
CCOc1cc(Br)cc(C(c2c(C(=O)O)[nH]c3ccccc23)c2c(C(=O)O)[nH]c3ccccc23)c1O	rCAG binder-1 95 | rCAG bind conf 84 | DNA CAG counter 59
O=c1cc(-c2ccccc2Cl)oc2c([N+](=O)[O-])c(O)cc(O)c12	rCAG binder-1 51 | rCAG bind conf 35 | DNA CAG counter 12
COc1ccc(-n2c(SCC(=O)Nc3ccc(S(=O)(=O)Nc4nccs4)cc3)nnc2-c2ccco2)cc1	rCAG binder-1 74.2 (no result: NadD block, FAS TE block, GRIN3A LBD mod) | rCAG bind conf 69.0 | DNA CAG counter 30.4
C=CCN1c2ccc(Br)cc2C(=O)CS1(=O)=O	rCAG binder-1 66 | rCAG bind conf inactive | DNA CAG counter 6.3
CCCCNC(=O)C[C@H]1C[C@@]2(C(=O)OC)C(=C[C@H](C(C)C)O[C@@H]2C2CC2)N(Cc2ccc3c(c2)OCO3)C1=O	none (no result: NadD block, FAS TE block, GRIN3A LBD mod)
CC(C)CN1C(=O)c2ccc(C(=O)Nc3ccccc3C(=O)O)cc2C1=O	rCAG binder-1 56 | rCAG bind conf 57 | DNA CAG counter 18
Cc1ccc(NC(=S)NNC(=O)CSc2nc3ccccc3c(=O)n2-c2ccc(Cl)cc2)cc1	rCAG binder-1 57.4 (no result: NadD block, FAS TE block, GRIN3A LBD mod) | rCAG bind conf 47.1 | DNA CAG counter 21.5
C=C1CCC2C(C)(C)CCC[C@]2(C)[C@H]1CC1=C(O)C(=O)C(CO)=CC1=O (some centres not stated)	rCAG binder-1 45 (no result: NadD block, FAS TE block, GRIN3A LBD mod) | rCAG bind conf inactive | DNA CAG counter 7.3
N#C/C(=C\c1ccc(-c2ccc(F)cc2)o1)C(=O)Nc1nc(-c2cccs2)cs1	GRIN3A LBD mod 19.0, rCAG binder-1 36.0 | rCAG bind conf inactive | DNA CAG counter 10.8
COC(=O)[C@]12C[C@H](CC(=O)NCc3ccc(OC)c(OC)c3)C(=O)N(Cc3ccco3)C1=C[C@H](C1CCCC1)O[C@@H]2C	none (no result: NadD block, FAS TE block, GRIN3A LBD mod)

High-throughput results (PubChem BioAssay)
